# Measurements reported in PubChem BioAssay.
# Inconclusive results are not listed. The source made the active and inactive calls.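 How the source made its calls, unless noted: active means thallium flux through the channel raised or lowered by more than 3 SD from vehicle-only wells, actives on both sides; inactive means the rest.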
# How the values were obtained:
# [1] = P. berghei load reduction in hepatocytes – cell-based, HepG2, luciferase luminescence, HepG2 viability, primary screen (AID 624349; in the data active means parasite load remaining mostly below about 12%, no sharp cut-off; inactive means mostly above about 10%;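 further: 100% = mean of DMSO negative control wells on the same plate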); settings: P. berghei liver stage in HepG2, luciferase luminescence, concentration not given here; parasite load remaining: stronger effect = lower value; viability: measured here: HepG2 viability without parasites
# [2] = signal quenchers or enhancers, Cy5 substrate/SSB – biochemical, NIH Clinical Collection, E. coli SSB, artefact control for HCV NS3 helicase inhibitor project (AID 743268; call rule not given here); settings: Cy5-oligo bound E. coli SSB, fluorescence interference
# [3] = system: Hepatitis C virus NS3 helicase; assay: blockers of NS3h binding to DNA – biochemical, fluorescence polarization, NIH Clinical Collection, primary screen (AID 743270; call rule not given here); settings: NS3 helicase binding to Cy5-dT15 DNA, stronger effect = higher value, concentration not given here
# [4] = target: Single-stranded DNA-binding protein (Escherichia coli (strain K12)) (UniProt P0AGE0); assay: SSB-ssDNA binding inhibitors – biochemical, fluorescence polarization, NIH Clinical Collection, counter-screen for HCV NS3 helicase inhibitor project (AID 743271; in the data active means inhibition above about 28%); settings: E. coli SSB-DNA binding, stronger effect = higher value, concentration not given here
# [5] = compounds distorting NS3 helicase fluorescence signal – biochemical, NIH Clinical Collection, artefact control for HCV NS3 helicase inhibitor project (AID 743272; call rule not given here;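 further: HCV NS3 helicase with a Cy5 labelled single stranded DNA probe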); settings: fluorescence interference counterscreen, HCV NS3 helicase assay; stronger effect = lower value
# [6] = Wnt pathway potentiators raising nuclear beta-catenin – imaging, WNT3A-conditioned medium, mouse C2C12, NPC library, primary screen (AID 1117326; in the data active means nuclear beta-catenin stimulation mostly above about 4.2%, no sharp cut-off; inactive means mostly below about 10%); settings: stronger effect = higher value
# [7] = stimulators of insulin release from INS-1E, primary screen, cell-based, 5 mM glucose, NPC library (AID 1117329;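 active means compound raises insulin release from rat beta cells at 5 mM glucose, no numeric limit stated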); settings: rat INS-1E insulin secretion, at 10 µM, stronger effect = higher value
# [8] = growth inhibition of GSK3B-pretreated HCT116 cells – cell-based, CellTiter-Glo, 0.2 to 20 µM (AID 1117336;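 active means compounds lowering colon cancer cell viability after pretreatment blocking the GSK3B kinase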); settings: HCT116 viability after GSK3B inhibitor, at 20 µM, stronger effect = higher value
# [9] = inhibition of endothelial tube formation, primary screen, imaging, VEGF stimulated, CD31 staining, tube area, NPC library (AID 1117340;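 active means compound that reduces growth-factor-driven endothelial tube area in a mixed cell culture, no cutoff stated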); settings: VEGF-stimulated ADSC/ECFC co-culture, at 10 µM, stronger effect = higher value
# [10] = GLP1 release stimulators, primary, NCI-H716, NPC library (AID 1117341;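 active means compound raises GLP1 secretion from the human gut endocrine cells, with no numeric limit stated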); settings: NCI-H716 cells, at 10 µM, stronger effect = higher value
# [11] = HCT116 colon cancer cell growth inhibition, primary screen, CellTiter-Glo luminescence, NPC library (AID 1117342;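 active means compounds that lower survival of HCT116 colon cancer cells in the luminescence readout, no numeric limit stated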); settings: at 20 µM (top of the series)
# [12] = reduced SW480 viability measured with CellTiter-Glo, NPC library, primary (AID 1117343;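 active means compounds that lower viability of the colon cancer cells in the luminescence readout, with no numeric limit stated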); settings: CellTiter-Glo luminescence; at 20 µM (top of the series)
# [13] = NPC library primary testing for decreased DLD-1 cell viability via CellTiter-Glo (AID 1117346;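 active means compounds that lower survival of DLD-1 colon cancer cells in the luminescence readout, no cutoff given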); settings: DLD-1 viability, CellTiter-Glo luminescence; at 20 µM (top of the series)
# [14] = target: 6-phosphogluconate dehydrogenase, decarboxylating (Homo sapiens) (UniProt P52209); assay: inhibition of human phosphogluconate dehydrogenase – biochemical, recombinant enzyme, NADPH absorbance, primary screen (AID 1159550;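 active means at least 20% inhibition of 6-phosphogluconate dehydrogenase activity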); settings: recombinant 6PGD, NADPH absorbance 341 nm; at 10 µM; stronger effect = higher value
# [15] = viability loss in pontine glioma line – cell-based, SU-DIPG-XVII, MIPE5.0, CellTiter-Glo, qHTS, dose response (AID 1347060; cut-off not given, nearly all actives have AC50 up to about 26 µM); settings: CellTiter-Glo ATP luminescence
# [16] = viability loss in pontine glioma line – cell-based, SU-DIPG-XIII, MIPE4.0, CellTiter-Glo, qHTS, dose response (AID 1347061; cut-off not given, nearly all actives have AC50 up to about 37 µM;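 further: cells exposed to compound for 48 hours before readout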); settings: CellTiter-Glo ATP luminescence
# [17] = viability loss in pontine glioma line – cell-based, SU-DIPG-IV, MIPE4.0, CellTiter-Glo, qHTS, dose response (AID 1347063; cut-off not given, nearly all actives have AC50 up to about 30 µM;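 further: compound exposure lasted 48 hours before the viability readout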); settings: CellTiter-Glo ATP luminescence
# [18] = viability loss in pontine glioma line – cell-based, SU-DIPG-XIII, MIPE5.0, CellTiter-Glo, qHTS, dose response (AID 1347064; cut-off not given, nearly all actives have AC50 up to about 23 µM); settings: CellTiter-Glo ATP luminescence
# [19] = viability loss in pontine glioma line – cell-based, SU-DIPG-XXV, MIPE5.0, CellTiter-Glo, qHTS, dose response (AID 1347065; cut-off not given, nearly all actives have AC50 up to about 26 µM;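 further: cells exposed to compound for 48 hours before ATP readout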); settings: CellTiter-Glo ATP luminescence
# [20] = growth inhibition of DIPG cells – cell-based, MIPE4.0 library, CellTiter-Glo luminescence, qHTS (AID 1347066; cut-off not given, nearly all actives have AC50 up to about 30 µM;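 further: cells exposed to compound for 48 hours before readout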); settings: SU-DIPG-VI viability, CellTiter-Glo ATP luminescence
# [21] = JHH-DIPG-1 glioma cell viability, MIPE5.0 library, CellTiter-Glo luminescence, qHTS (AID 1347067; cut-off not given, nearly all actives have AC50 up to about 26 µM;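 further: cells exposed to compound for 48 hours before readout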); settings: JHH-DIPG-1 glioma viability, CellTiter-Glo ATP luminescence
# [22] = growth inhibition of DIPG cells – cell-based, MIPE5.0 library, qHTS (AID 1347068; cut-off not given, nearly all actives have IC50 up to about 30 µM); settings: SU-DIPG-XXV viability
# [23] = viability loss with induced miR-34 in A549 – imaging, A549 dox-inducible miR-34, nuclei and caspase counts, primary screen (AID 1347080;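 active means compounds whose cell count with miR-34 switched on is under 0.7 times the count with it off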); settings: A549 miR-34 inducible, Hoechst nuclei count, 48 h
# [24] = target: NAD(+) hydrolase SARM1 (Homo sapiens) (UniProt Q6SZW1); assay: blocking NAD cleavage by SARM1 SAM-TIR – cell lysate, NAD-Glo luminescence (AID 1508614;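 active means compound whose remaining NAD level is above about 45 nM, limit read from the data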); settings: SAM-TIR HEK293T lysate NADase, at 1 µM, stronger effect = higher value
# [25] = target: Mitogen-activated protein kinase 7 (Homo sapiens) (UniProt Q13164); assay: Gal4-ERK5 driven luciferase induction – cell-based, HTS, primary screen (AID 1508626;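 active means luciferase signal above three times the same-plate solvent-only control wells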;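 further: luciferase driven by Gal4-ERK5 fusion binding five Gal4 sites before minimal TATA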); settings: HeLa Gal4-ERK5 transactivation, 18 h, at 5 µM, stronger effect = higher value
# [26] = galactose survival enhancers in mitochondrial complex I cybrids – cell-based, galactose medium, ATP luminescence, primary screen (AID 1645843;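 active means z-score of at least 1.8 in each of two replicates, scored against plate mean and spread of sample wells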;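 further: positive z means more ATP and so rescue of galactose-driven cybrid death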); settings: complex I mutant cybrid cells, 72 h, stronger effect = higher value
# F380Y = assay: BK channel mutant inhibitors and activators – cell-based, U2OS BacMam, thallium flux, beta subunits, selectivity assay, profiling panel (AID 1259406); settings: U2OS BacMam BK variants, at 30 µM;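 further: initial slope of Thallos dye fluorescence rise after thallium is added; log ratio against the mean of 0.3% DMSO vehicle wells on the same plate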
# F380Y/beta1 = assay: as above; settings: U2OS BacMam BK variants, at 30 µM
# F380Y/beta2Delta = assay: as above; settings: U2OS BacMam BK variants, at 30 µM
# F380Y/beta4 = assay: as above; settings: U2OS BacMam BK variants, at 30 µM
# [27] = target: Calcium-activated potassium channel subunit alpha-1 (Homo sapiens) + Leucine-rich repeat-containing protein 26 (Homo sapiens) (UniProt Q12791+Q2I0M4); assay: as above; settings: U2OS BacMam BK variants, F380Y/Slo1WT/gamma1, at 30 µM
# R275C = assay: as above; settings: U2OS BacMam BK variants, at 30 µM
# R275C/beta1 = assay: as above; settings: U2OS BacMam BK variants, at 30 µM
# R275C/beta2Delta = assay: as above; settings: U2OS BacMam BK variants, at 30 µM
# R275C/beta4 = assay: as above; settings: U2OS BacMam BK variants, at 30 µM
# R275C/Slo1WT/beta2 = assay: as above; settings: U2OS BacMam BK variants, at 30 µM
# Calcium-activated potassium channel subunit alpha-1 (Homo sapiens) + Leucine-rich repeat-containing protein 26 (Homo sapiens), sequence (Q2I0M4 whole entry, looked up, one chain of several): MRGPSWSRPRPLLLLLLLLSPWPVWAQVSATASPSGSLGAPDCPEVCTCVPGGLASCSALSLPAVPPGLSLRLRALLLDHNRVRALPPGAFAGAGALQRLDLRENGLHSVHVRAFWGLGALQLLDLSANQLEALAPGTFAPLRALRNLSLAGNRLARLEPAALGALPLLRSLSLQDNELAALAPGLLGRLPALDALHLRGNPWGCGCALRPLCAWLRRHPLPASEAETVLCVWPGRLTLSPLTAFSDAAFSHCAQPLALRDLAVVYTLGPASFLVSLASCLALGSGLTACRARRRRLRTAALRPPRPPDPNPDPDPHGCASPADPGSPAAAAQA
# Mitogen-activated protein kinase 7 (Homo sapiens), sequence (Q13164 whole entry, looked up, the tested form may be a part): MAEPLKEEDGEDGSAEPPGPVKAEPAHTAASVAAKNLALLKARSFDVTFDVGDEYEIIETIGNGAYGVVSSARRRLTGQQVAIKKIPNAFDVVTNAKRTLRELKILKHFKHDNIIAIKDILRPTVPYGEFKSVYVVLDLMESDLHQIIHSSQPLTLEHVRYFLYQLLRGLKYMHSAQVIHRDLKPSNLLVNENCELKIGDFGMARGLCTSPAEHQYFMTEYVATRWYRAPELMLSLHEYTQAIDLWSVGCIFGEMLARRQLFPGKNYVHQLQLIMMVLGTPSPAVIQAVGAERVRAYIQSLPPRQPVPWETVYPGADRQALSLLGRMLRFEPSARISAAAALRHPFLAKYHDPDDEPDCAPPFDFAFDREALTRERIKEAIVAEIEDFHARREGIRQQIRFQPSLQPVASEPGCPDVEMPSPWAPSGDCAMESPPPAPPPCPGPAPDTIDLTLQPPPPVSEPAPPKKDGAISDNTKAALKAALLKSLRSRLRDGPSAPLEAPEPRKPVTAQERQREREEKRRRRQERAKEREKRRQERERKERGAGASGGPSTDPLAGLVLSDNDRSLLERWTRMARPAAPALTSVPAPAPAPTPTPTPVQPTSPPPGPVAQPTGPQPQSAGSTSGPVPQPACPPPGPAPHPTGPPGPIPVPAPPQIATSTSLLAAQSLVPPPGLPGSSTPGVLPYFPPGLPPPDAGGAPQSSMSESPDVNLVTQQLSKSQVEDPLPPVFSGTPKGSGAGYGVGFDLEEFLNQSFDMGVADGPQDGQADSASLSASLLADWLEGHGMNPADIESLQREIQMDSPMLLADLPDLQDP
# 6-phosphogluconate dehydrogenase, decarboxylating (Homo sapiens), sequence (P52209 whole entry, looked up): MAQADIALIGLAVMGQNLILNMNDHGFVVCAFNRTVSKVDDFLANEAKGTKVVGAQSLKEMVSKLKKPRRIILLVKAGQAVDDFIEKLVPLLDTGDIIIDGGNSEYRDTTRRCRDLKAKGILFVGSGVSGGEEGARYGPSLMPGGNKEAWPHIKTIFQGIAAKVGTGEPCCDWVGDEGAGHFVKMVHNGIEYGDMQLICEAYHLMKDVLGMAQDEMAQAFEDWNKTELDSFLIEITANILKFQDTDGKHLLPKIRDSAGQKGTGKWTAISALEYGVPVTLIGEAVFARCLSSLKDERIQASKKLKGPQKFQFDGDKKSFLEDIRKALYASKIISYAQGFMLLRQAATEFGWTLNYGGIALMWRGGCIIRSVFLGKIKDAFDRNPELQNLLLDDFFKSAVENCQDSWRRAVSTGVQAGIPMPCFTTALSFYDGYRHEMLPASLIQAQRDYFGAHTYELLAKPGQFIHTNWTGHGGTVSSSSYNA
# NAD(+) hydrolase SARM1 (Homo sapiens), sequence (Q6SZW1 whole entry, looked up, the tested form may be a part): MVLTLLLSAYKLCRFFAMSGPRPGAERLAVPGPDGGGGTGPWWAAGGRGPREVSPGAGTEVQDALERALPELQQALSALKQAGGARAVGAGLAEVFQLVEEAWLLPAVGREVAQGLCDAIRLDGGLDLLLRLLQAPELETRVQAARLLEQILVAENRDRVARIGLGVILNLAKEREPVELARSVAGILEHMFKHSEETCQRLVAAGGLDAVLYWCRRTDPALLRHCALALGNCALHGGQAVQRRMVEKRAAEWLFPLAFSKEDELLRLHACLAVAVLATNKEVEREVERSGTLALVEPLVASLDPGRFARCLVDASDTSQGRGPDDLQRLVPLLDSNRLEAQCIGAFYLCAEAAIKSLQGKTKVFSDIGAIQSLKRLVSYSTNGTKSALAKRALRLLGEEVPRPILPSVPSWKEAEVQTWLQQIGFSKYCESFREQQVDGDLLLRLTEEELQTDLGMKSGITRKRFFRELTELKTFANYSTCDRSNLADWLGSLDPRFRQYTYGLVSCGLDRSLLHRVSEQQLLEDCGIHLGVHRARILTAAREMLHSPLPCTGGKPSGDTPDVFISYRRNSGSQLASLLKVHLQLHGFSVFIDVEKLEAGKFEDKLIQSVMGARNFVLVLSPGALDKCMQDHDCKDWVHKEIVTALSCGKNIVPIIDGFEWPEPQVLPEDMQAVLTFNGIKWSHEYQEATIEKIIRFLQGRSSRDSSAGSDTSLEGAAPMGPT
compound,measurement,setting,value
CC1(C)O[C@@H]2C[C@H]3[C@@H]4CCC5=CC(=O)C=C[C@]5(C)[C@@]4(F)[C@@H](O)C[C@]3(C)[C@]2(C(=O)CO)O1,parasite load remaining,[1],89.9% (inactive)
same,viability,[1],87.8%
same,fluorescence ratio,[2],0.99 (inactive)
same,inhibition,[3],-0.45% (inactive)
same,inhibition,[4],4.1% (inactive)
same,fluorescence ratio,[5],0.99 (inactive)
same,nuclear beta-catenin stimulation,[6]; at 10 µM,-0.5% (inactive)
same,nuclear beta-catenin stimulation,"[6]; stimulation, at 2 µM",3.8%
same,insulin secretion stimulation,[7],3.4% (inactive)
same,viability decrease,[8],21.8% (inactive)
same,tube area decrease,[9],0.2% (inactive)
same,GLP1 secretion stimulation,[10],-1% (inactive)
same,inhibition of viability,[11],8.4% (inactive)
same,viability decrease (inhibition),[12],34.9% (inactive)
same,viability decrease (inhibition),[13],-6.5% (inactive)
same,inhibition,[14],10.8% (inactive)
same,outcome,[15],inactive
same,outcome,[16],inactive
same,outcome,[17],inactive
same,outcome,[18],inactive
same,outcome,[19],inactive
same,outcome,[20],inactive
same,outcome,[21],inactive
same,outcome,[22],inactive
same,fold change,"[23]; stronger effect = lower value, cell number ratio, induced over uninduced",0.992 (inactive)
same,fold change,[23]; measured here: relative caspase fold change +Dox/-Dox,0.777
same,cell count,"[23]; measured here: total cells with miR-34 induction, stronger effect = lower value",7390
same,cell count,[23]; measured here: total cells without miR-34 induction,7450
same,remaining NAD,[24],10 nM (inactive)
same,luciferase signal,[25],36 AU (inactive)
same,z-score,[26],0.21 (inactive)
same,log fold change Tl+ flux,F380Y,0.0424 (inactive)
same,log fold change Tl+ flux,F380Y/beta1,0.0642 (inactive)
same,log fold change Tl+ flux,F380Y/beta2Delta,-0.014 (inactive)
same,log fold change Tl+ flux,F380Y/beta4,0.0499 (inactive)
same,log fold change Tl+ flux,[27],0.106 (active)
same,log fold change Tl+ flux,R275C,-0.0106 (inactive)
same,log fold change Tl+ flux,R275C/beta1,0.0867 (inactive)
same,log fold change Tl+ flux,R275C/beta2Delta,0.0611 (inactive)
same,log fold change Tl+ flux,R275C/beta4,-0.0125 (inactive)
same,log fold change Tl+ flux,R275C/Slo1WT/beta2,-0.102 (inactive)
